Measured values: PubChem BioAssay (EPA / NIEHS)
Inconclusive results are not listed. Calls of active or inactive are those of the source. The calls were made as follows: active = hit-call score of the fitted dose curve at least 0.9, where 1 is the maximum; inconclusive = response in the unintended direction; inactive = score below 0.9.

target: Androgen receptor (Homo sapiens) (UniProt P10275); experiment: ATG_AR_TRANS: Attagene TRANS-FACTORIAL HepG2 Assay for human Androgen Receptor (AR) (AID 2282973); conditions: HepG2 Attagene TRANS-FACTORIAL AR reporter transcription
Sequence (P10275 whole entry, looked up, the tested form may be a part): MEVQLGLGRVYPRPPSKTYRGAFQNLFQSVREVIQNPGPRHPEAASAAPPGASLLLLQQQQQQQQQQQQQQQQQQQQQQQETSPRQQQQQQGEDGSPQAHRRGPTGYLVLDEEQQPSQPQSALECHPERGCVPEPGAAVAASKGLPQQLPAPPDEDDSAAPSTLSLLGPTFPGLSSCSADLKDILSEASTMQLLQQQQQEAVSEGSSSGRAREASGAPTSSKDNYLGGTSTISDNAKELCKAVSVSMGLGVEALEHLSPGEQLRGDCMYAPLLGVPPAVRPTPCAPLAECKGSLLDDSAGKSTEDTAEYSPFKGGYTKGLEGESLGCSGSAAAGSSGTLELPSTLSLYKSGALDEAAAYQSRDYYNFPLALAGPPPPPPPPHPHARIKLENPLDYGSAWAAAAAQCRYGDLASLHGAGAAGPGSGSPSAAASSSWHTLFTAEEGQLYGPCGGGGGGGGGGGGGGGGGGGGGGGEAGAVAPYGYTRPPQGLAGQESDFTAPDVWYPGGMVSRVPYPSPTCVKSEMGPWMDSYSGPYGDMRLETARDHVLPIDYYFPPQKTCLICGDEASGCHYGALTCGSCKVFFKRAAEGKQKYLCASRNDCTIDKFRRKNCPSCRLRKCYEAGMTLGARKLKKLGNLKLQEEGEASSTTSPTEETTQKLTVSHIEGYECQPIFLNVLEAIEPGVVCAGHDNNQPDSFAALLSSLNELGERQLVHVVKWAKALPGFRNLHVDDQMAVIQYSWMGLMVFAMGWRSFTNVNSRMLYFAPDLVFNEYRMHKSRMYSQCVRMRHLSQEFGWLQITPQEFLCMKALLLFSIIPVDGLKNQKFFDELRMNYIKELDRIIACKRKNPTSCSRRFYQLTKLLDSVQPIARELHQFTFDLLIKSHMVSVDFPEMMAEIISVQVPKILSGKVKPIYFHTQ
In short: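 Chimeric nuclear receptor–Gal4 activity was assessed in human HepG2 hepatocytes after 24 h chemical dosing. Induced reporter mRNA was detected via labelled RT-PCR fragments on capillary electrophoresis, and gain of signal was analysed against DMSO.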

outcome, inactive:
CC1CNCC(C)O1 (stereo unspecified)
NC(=O)OCC(COC(N)=O)c1ccccc1
OCCN(CCO)c1cccc(Cl)c1
CN(C)c1ccc(C(c2ccccc2)c2ccc(N(C)C)cc2)cc1
c1ccc(-c2ccccn2)nc1
C=C1C[C@H]2[C@@H]3C=C(C)C4=CC(=O)CC[C@]4(C)[C@H]3CC[C@]2(C)[C@@]1(OC(C)=O)C(C)=O
C=CC(=O)OCCCCCCOC(=O)C=C
N[C@H]1C(O)O[C@H](CO)[C@H](O)[C@@H]1O (stereo partly specified)
O=C[C@H](O)[C@H](O)[C@H](O)CO
CC(=O)O[C@H]1C[C@@H]2CC[C@@]1(C)C2(C)C
FC(F)(F)C1(F)C(F)(F)C(F)(F)C(F)(F)C(F)(C(F)(F)F)C1(F)F (stereo unspecified)
